The values below come from PubChem BioAssay (NCATS).

Records with an inconclusive call do not appear. Active and inactive are the calls of the source. Calls follow the shape of the dose curve; as a rule, active = well fitted inhibition curve with a large enough effect; inconclusive = small, poorly fitted or top-dose-only effect; inactive = no such curve, though single readings can be large or run the other way.

The nature of the experiment: qHTS assay to identify inhibitors of the type 1 interferon - major histocompatibility complex class I in skeletal muscle: Counter screen cell viability and HiBit confirmation (AID 1347412). Also: nearly all actives have a fitted effect of over 60% in size. Particulars: iHSKM muscle cells + IFN-b, HiBiT or CellTiter-Glo, 24 h; Viability. The method in brief: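 HLA-B*08:01–HiBiT knock-in immortalized human myoblasts (C25cl48) stimulated with 4.0 ng/ml human IFN-beta and dosed with compound in a 12-point 1:3 titration (top final 46 uM). After 24 hrs at 37 C, HiBiT lytic luminescence or CellTiter Glo ATP read out.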
Potency is read from the fitted curve at half-maximal effect.

Turning to `CC[n+]1c(/C=C/C=C2/N(C)c3ccccc3C2(C)C)sc2ccccc21`, the Potency was 9.91 µM (active).
